Assay [1] is described as follows: qHTS for Inhibitors of the Functional Ribonucleoprotein Complex (vRNP) of Lassa (LASV) Arenavirus: LASV Primary Screen - GLuc reporter signal (AID 1347082; calls by dose curve; tested in HEK293 reporter line; further: nearly all actives have a fitted effect of over 60% in size; further: potency means the concentration at half of the fitted maximal effect; on activity change, negative = inhibition: on the % scale 0 is the no-effect control and ±100 the full control effect).
Assay [2] can be described thus: qHTS for Inhibitors of the Functional Ribonucleoprotein Complex (vRNP) of Lassa (LASV) Arenavirus: Viability assay - alamar blue signal for LASV Primary Screen (AID 1347083; calls by dose curve; tested in HEK293 reporter line; further: nearly all actives have a fitted effect of over 80% in size; further: potency means the concentration at half of the fitted maximal effect). A general note: qHTS replaces the single test concentration by a dilution series.
Assay [3] in a line: qHTS for Inhibitors of the Functional Ribonucleoprotein Complex (vRNP) of Lymphocytic Choriomeningitis Arenaviruses (LCMV): Viability assay - alamar blue signal for LCMV Primary Screen (AID 1347085; calls by dose curve; tested in HEK293 reporter line; further: nearly all actives have a fitted effect of over 80% in size; further: potency means the concentration at half of the fitted maximal effect).
In assay [4] the target is Nucleoprotein (Lymphocytic choriomeningitis virus (strain Armstrong)) (UniProt P09992). The experiment in a line: qHTS for Inhibitors of the Functional Ribonucleoprotein Complex (vRNP) of Lymphocytic Choriomeningitis Arenaviruses (LCMV): LCMV Primary Screen - GLuc reporter signal (AID 1347086). Further: nearly all actives have a fitted effect of over 70% in size. Further: potency means the concentration at half of the fitted maximal effect.
Chain of Nucleoprotein (Lymphocytic choriomeningitis virus (strain Armstrong)) (P09992 whole entry, looked up): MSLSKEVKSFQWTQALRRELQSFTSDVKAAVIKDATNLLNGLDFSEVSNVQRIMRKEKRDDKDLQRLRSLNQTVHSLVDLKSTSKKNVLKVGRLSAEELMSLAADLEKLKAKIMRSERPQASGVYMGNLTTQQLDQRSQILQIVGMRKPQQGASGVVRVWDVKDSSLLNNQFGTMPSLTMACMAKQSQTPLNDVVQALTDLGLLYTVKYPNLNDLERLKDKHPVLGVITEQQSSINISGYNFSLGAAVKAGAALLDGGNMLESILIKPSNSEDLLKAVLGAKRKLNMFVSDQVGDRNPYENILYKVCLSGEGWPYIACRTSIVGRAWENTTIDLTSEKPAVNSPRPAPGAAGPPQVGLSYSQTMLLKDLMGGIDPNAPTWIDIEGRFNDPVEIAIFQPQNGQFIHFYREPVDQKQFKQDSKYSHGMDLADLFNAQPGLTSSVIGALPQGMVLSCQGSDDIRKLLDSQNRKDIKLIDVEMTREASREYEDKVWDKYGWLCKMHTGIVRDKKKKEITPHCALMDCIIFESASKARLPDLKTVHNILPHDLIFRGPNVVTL
Assay [5] is described as follows: Primary qHTS for Huh7 cytotoxicity: counterscreen for inhibitors of MERS-S pseudotyped particle cell entry (AID 1479147). The note with it: outcome: dose series up to 57.1 µM unless noted.
A short description of assay [6]: Primary qHTS for inhibitors of MERS-S pseudo-typed particle cell entry (AID 1479149). Further: nearly all actives have a fitted effect of over 60% in size. Further: potency means the concentration at half of the fitted maximal effect. On activity change, negative = inhibition: on the % scale 0 is the no-effect control and ±100 the full control effect.
The nature of assay [7]: Primary qHTS for Vero E6 cytotoxicity: counterscreen for inhibitors of SARS-S pseudo-typed particle cell entry (AID 1479150). The note with it: outcome: dose series up to 57.1 µM unless noted.
Assay [8] can be described thus: Cytotoxicity counterscreen for inhibitors of SARS-CoV-2 cell entry (AID 1645845). Further: nearly all actives have a fitted effect of over 50% in size. On activity change, negative = cytotoxicity: on the % scale 0 is the no-effect control and ±100 the full control effect. The essentials: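 ATP-content luminescence (ATPLite 1step, 15 min RT) read after 48 h compound exposure of Expi293F cells stably expressing human ACE2; normalized to cells-only wells and media-only wells.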
Background: The purpose of a counterscreen is to sort out artefacts and off-target activity.

Assay [9] can be described thus: Primary qHTS to identify inhibitors of SARS-CoV-2 cell entry (AID 1645846). Further: nearly all actives have a fitted effect of over 45% in size. To be noted: activity change, negative = inhibition: at 57.1 µM (top of the series) unless noted. The essentials:
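Inhibition of spike-mediated entry was scored in human ACE2-transfected Expi293F cells. Particles were MLV-pseudotyped with Wuhan-Hu-1 S carrying a 19-aa C-terminal deletion; signal was luciferase after two days, scaled between spike PP and fusion-protein-free PP.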

Assay [10] addresses Alpha-galactosidase (Coffea arabica) (UniProt Q42656). Description: Counterscreen for Glucocerebrosidase Inhibitors: qHTS Assay for Coffee Bean alpha-Galactosidase at pH 4.5 (AID 957; active means well fitted curve in the direction sought with a large enough effect; an effect the other way counts as inactive or inconclusive;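 further: plate controls were enzyme alone for no effect and no enzyme for full effect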). An outline of the steps:
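Enzyme is added first (2 nM final), then compounds titrated from 0.7 nM to 77 uM, then 80 uM 4-methylumbelliferyl alpha-D-galactopyranoside; after 20 min at room temperature a pH 10 NaOH/glycine stop precedes fluorescence reading at 365/440 nm.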

For assay [11] the target is unchanged. Description: Counterscreen for Glucocerebrosidase Inhibitors: qHTS Assay for Coffee Bean alpha-Galactosidase at pH 5.9 (AID 998; active means well fitted curve in the direction sought with a large enough effect; an effect the other way counts as inactive or inconclusive;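 further: plate controls were uninhibited enzyme for no effect and no-enzyme basal signal for full effect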). The essentials:
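Fluorogenic 4-MU substrate hydrolysis, 80 uM substrate and 2 nM coffee bean alpha-galactosidase, pH 5.9 citrate buffer, 20 min at room temperature, then NaOH/glycine stop. Titration 0.7 nM–77 uM, normalized to no-enzyme and enzyme controls, AC50 via Hill equation.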

The nature of assay [12]: Validation screen for inhibitors of Lassa infection (AID 463096). Further: on the % scale 0 is the no-effect control and ±100 the full control effect.
Assay [13] can be described thus: Inducers of the Endoplasmic Reticulum Stress Response (ERSR) in human glioma: Validation (AID 504836; active means well fitted curve in the direction sought with a large enough effect; an effect the other way counts as inactive or inconclusive; further: 0% is about no effect). An outline of the steps: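 ERSR induction read as luciferase luminescence (Bright-Glo, 10 min at room temperature) in stably transfected human U87-MG glioma cells exposed to compounds for 16 h, using GRP78 as sensor.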
Assay [14] is described as follows: Primary qHTS for inhibitors of SARS-S pseudo-typed particle cell entry (AID 1479145). Further: nearly all actives have a fitted effect of over 45% in size. Further: potency means the concentration at half of the fitted maximal effect.
In assay [15] the target is Cytochrome P450 3A4 (Homo sapiens) (UniProt P08684). Description: qHTS Assay for Activators of Cytochrome P450 3A4 (AID 885; active means well fitted curve in the direction sought with a large enough effect; an effect the other way counts as inactive or inconclusive; further: nearly all actives have a fitted effect of over 65% in size). An outline of the steps: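 Luminescent readout of luciferin formed from 25 uM Luciferin-PPXE (KM level) by 20 nM CYP3A4 in 200 mM KPO4, with 60 min NADPH-driven reaction at room temperature after 10 min compound exposure. Ketoconazole (57 uM) defined 100% inhibition.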
Chain of Cytochrome P450 3A4 (Homo sapiens) (P08684 whole entry, looked up): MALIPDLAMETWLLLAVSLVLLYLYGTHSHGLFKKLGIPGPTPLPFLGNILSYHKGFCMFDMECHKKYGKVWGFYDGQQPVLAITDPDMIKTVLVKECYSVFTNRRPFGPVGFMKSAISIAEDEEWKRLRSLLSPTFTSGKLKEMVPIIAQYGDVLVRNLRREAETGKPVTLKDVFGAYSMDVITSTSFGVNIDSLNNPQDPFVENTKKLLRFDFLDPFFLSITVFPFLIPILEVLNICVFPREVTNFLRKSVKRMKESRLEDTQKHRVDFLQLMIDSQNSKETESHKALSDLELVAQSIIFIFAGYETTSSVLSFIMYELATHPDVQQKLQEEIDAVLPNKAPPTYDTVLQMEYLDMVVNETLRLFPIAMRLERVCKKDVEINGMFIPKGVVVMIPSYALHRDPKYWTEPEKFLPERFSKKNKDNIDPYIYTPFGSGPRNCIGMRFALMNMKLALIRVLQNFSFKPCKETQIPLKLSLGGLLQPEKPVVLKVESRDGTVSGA

A short description of assay [16]: S16 Schwann cell PMP22 intronic element beta-lactamase assay (AID 624044). Further: potency means the concentration at half of the fitted maximal effect; nearly all actives have a fitted effect of over 15% in size. The essentials: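 Beta-lactamase reporter under a PMP22 intronic regulatory element in stable S16 rat Schwann cells; 24 h compound exposure. 460 nm blue signal normalized between DMSO (0%) and potassium clavulanate, with 535 nm FRET tracking viability; curves classed by r2 and response.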

A short description of assay [17]: qHTS profiling of the MIPE4 collection as inhibitors of Plasmodium falciparum (3D7) proliferation (AID 743344; call rule not given here;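 further: scaled between DMSO vehicle wells and 0.29 µM artemisinin as full inhibition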). To be noted: P. falciparum 3D7 in erythrocytes, SYBR Green DNA fluorescence, 72 h; at 28.5 µM (top of the series) unless noted. The essentials: (§1)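 Parasite DNA was quantified by SYBR Green I fluorescence (ex 485, em 535 nm) after overnight lysis in saponin/Triton buffer at room temperature. Cultures at 0.3% parasitemia and 2.5% hematocrit were first exposed to compound for 72 h at 37 C; signals were normalised to artemisinin (0.29 uM) and vehicle wells.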

The nature of assay [18]: qHTS profiling of the MIPE4 collection as inhibitors of Plasmodium falciparum (DD2) proliferation (AID 743345; call rule not given here). To be noted: P. falciparum Dd2 in erythrocytes, SYBR Green DNA, 72 h; at 28.5 µM (top of the series) unless noted. The essentials: as §1
Assay [19] is described as follows: qHTS profiling of the MIPE4 collection as inhibitors of Plasmodium falciparum (DD2) proliferation (Rep 2) (AID 743346; call rule not given here). To be noted: P. falciparum Dd2 in erythrocytes, SYBR Green DNA, 72 h; at 28.5 µM (top of the series) unless noted. The essentials: as §1
Assay [20] can be described thus: qHTS profiling of the MIPE4 collection as inhibitors of Plasmodium falciparum (HB3) proliferation (AID 743347; call rule not given here;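 further: plate controls were DMSO vehicle wells for no effect and artemisinin wells for full effect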). The note with it: P. falciparum HB3 in erythrocytes, SYBR Green DNA, 72 h; at 28.5 µM (top of the series) unless noted. An outline of the steps: as §1
Assay [21] in a line: Confirmatory qHTS to identify inhibitors of SARS-CoV-2 cell entry (AID 1645844). Further: potency means the concentration at half of the fitted maximal effect; nearly all actives have a fitted effect of over 45% in size. An outline of the steps: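 Luminescence entry read-out after 48 h: spike-pseudotyped MLV particles (Wuhan-Hu-1, 19-aa C-terminal truncation) added to compound-pretreated (1 h) HEK293-ACE2 cells; Data were normalised to bald PP and spike PP wells.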
Assay [22] in a line: VSVG counterscreen qHTS to identify inhibitors of SARS-CoV-2 cell entry (AID 1645847). Further: potency means the concentration at half of the fitted maximal effect; nearly all actives have a fitted effect of over 65% in size. An outline of the steps:
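Luminescence from a luciferase reporter, normalised to bald particle and VSV-G pseudotyped particle wells, is the read-out. Cells are HEK293 expressing human ACE2, exposed to compound 1 h before a 48 h particle infection at 37 °C.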

Results filed as inconclusive are left out. Active and inactive are the calls of the source. Unless noted, the call rests on the fitted dose curve.

Chain of Alpha-galactosidase (Coffea arabica) (Q42656 whole entry, looked up): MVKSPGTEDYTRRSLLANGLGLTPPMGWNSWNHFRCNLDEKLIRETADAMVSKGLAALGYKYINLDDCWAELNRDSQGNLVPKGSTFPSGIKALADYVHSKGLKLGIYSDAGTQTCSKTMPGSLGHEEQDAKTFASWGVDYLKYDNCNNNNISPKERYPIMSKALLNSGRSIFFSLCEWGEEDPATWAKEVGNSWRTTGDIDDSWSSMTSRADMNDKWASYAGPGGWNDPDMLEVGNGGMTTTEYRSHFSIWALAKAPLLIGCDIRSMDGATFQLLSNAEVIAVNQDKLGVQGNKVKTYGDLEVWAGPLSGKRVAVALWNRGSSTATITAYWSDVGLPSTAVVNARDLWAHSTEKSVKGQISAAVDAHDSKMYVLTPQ

Regarding `Cc1ccc(NC(=O)C2(c3ccc4c(c3)OC(F)(F)O4)CC2)nc1-c1cccc(C(=O)O)c1`, the Potency in assay [1] was 38.5 nM (active); in assay [2] it was 43.2 nM (active); in assay [3] it was 68.5 nM (active); in assay [4], 21.7 nM (active). Besides, the call in [5] and in assay [7] was inactive. Moreover, the Potency result in assay [6], in assay [8] and in assay [9] was “inactive” throughout. For the same compound, in assay [9], the activity change, negative = inhibition is -24.6%.
For `CC(=O)Nc1cccc(-n2c(=O)n(C3CC3)c(=O)c3c(Nc4ccc(I)cc4F)n(C)c(=O)c(C)c32)c1`, the Potency result in assay [1], in assay [2], in assay [3], in [4], in [6] and in assay [8] was “inactive” in each case. Besides, the result in assay [5] and in assay [7] was inactive.
Take `N[C@@H](CC(=O)O)C(=O)O`: the call in assay [10], in assay [11] and in assay [13] was inactive. The Potency result in assay [12], in assay [1], in assay [2], in [3] and in assay [4] was “inactive” each time. Moreover, in assay [14], the activity change, negative = inhibition was -20.9% [at 5.34 µM] (inactive). The outcome was “inactive [at 5.34 µM]” in assay [5], “inactive [at 5.34 µM]” in assay [6], “inactive [at 5.25 µM]” in assay [8] and “inactive [at 5.25 µM]” in assay [9]. In addition, the activity change, negative = cytotoxicity in assay [7] is 2.41% [at 5.34 µM] (inactive).
`COC(=O)C[C@](O)(CCCC(C)(C)O)C(=O)O[C@@H]1C(OC)=C[C@]23CCCN2CCc2cc4c(cc2[C@H]13)OCO4`: the Potency result in assay [15], in [1], in assay [2], in [3], in assay [4] and in assay [8] was “inactive” throughout. The Potency is 89.1 nM (active) in assay [16]; 3160 nM (active) in assay [14]; 891 nM (active) in assay [6]; 136 nM (active) in assay [21]; 68.1 nM (active) in [22]. The compound further came in with a parasite growth, % of DMSO control in assay [17] of 70%. Besides, in assay [18], the parasite growth remaining, % of DMSO control (lower = more inhibition) was determined as 85.8%. In assay [19], this compound showed a parasite growth, % of control (lower = inhibition) of 67.1%. The growth, % of control in [20] is 76.2%. The compound was called inactive in [5].

These data come from PubChem BioAssay (NCATS).
